The whole screen tested about 66,000 compounds, of which about 960 (1.5%) showed an effect of 50% or more. Only a selection was taken, and strong results are over-represented in it overall.
Test system: Trypanosoma brucei
Assay: Trypanosoma brucei 72 hour study
Type: functional, organism-based
Set-up: scale not given: in the data most compounds retested in dose-response had high values

O=C(NCCN1CCCC1)c1cc2c(s1)CCN2C(=O)c1ccccc1
Percent Effect (30.3 µM, […]): -8.761%

O=C(Cc1ccccn1)N1CCC2(CC1)CC(Oc1ccccn1)CO2.O=C(O)C(F)(F)F.O=C(O)C(F)(F)F (stereo unspecified)
Percent Effect (30 µM, 30.03 µM): 23.31%

COc1cccc(-c2noc(-c3ccc(NCC4CC4)nc3)n2)c1OC
Percent Effect (30 µM, 30.03 µM): 64.24%

CCn1nnc2c1C(COCCN(C)C)CN(Cc1ccc(C)s1)C2.O=C(O)C(F)(F)F.O=C(O)C(F)(F)F (stereo unspecified)
Percent Effect (30.3 µM, […]): -26.69%

CN(C)S(=O)(=O)c1cccc(CNc2cc(CO)ccc2Cl)c1
Percent Effect (30.3 µM, […]): 18.15%

Cc1ccnc(NC(=O)C2CCN(CCCc3cn[nH]c3)CC2)c1
Percent Effect (30 µM, 30.03 µM): -19.03%

CCCn1cc(S(=O)(=O)N[C@H]2CN(CCO)C[C@@H]2C2CC2)cn1
Percent Effect (30 µM, 30.03 µM): -20.35%

COc1cccc(-c2nc(C)c(C(=O)N[C@@H](CCSC)C(=O)O)s2)c1
Percent Effect (30 µM, 30.03 µM): -41.8%

CCCC(=O)N(CCCN1CCOCC1)c1nc2c(F)cccc2s1.Cl
Percent Effect (30.3 µM, […]): 24.42%

CCOCC1CN(c2ccncn2)Cc2cnn(CC)c21.O=C(O)C(F)(F)F.O=C(O)C(F)(F)F (stereo unspecified)
Percent Effect (30 µM, 30.03 µM): 24.08%

CCCN(CCC)c1ncc(S(=O)(=O)c2cccc(C)c2)c(N)n1
Percent Effect (30.3 µM, […]): 1.054%

Nc1ncc(-c2ccc(NC(=O)[C@@H]3CCCCN3)cc2)cn1
Percent Effect (30.3 µM, […]): 8.453%

O=C(O)C(F)(F)F.c1cncc(N2CCOCC3(CCCN(c4nncs4)C3)C2)c1 (stereo unspecified)
Percent Effect (30.3 µM, […]): 1.277%

O=C(O)C(F)(F)F.c1cnc(N2CCO[C@H]3CN(CC4CCOC4)C[C@H]32)cn1 (stereo partly specified)
Percent Effect (30.3 µM, […]): -89.28%

Cl.Fc1ccc(-c2cnc(C3CCCN3)cn2)cc1 (stereo unspecified)
Percent Effect (30.3 µM, […]): 19.97%

CCCC1c2cccn2CCN1C(=O)Cn1cnc2sc(C)cc2c1=O (stereo unspecified)
Percent Effect (30.3 µM, […]): -9.094%

COc1ccc(C[C@H]2CN(C(=O)CN(C)C)CC[C@H]2OC)cc1.O=C(O)C(F)(F)F
Percent Effect (30.3 µM, […]): 4.427%

Cc1ccc(CN2CCC3(CC2)C(=O)N(CC(C)C)CCN3C)s1.O=C(O)C(F)(F)F.O=C(O)C(F)(F)F
Percent Effect (30.3 µM, […]): -75.61%

COCCn1c2c(ccc1=O)CC(NS(C)(=O)=O)CC2 (stereo unspecified)
Percent Effect (30 µM, 30.03 µM): -56.59%

CN(Cc1ccccn1)C1COC2(CCN(Cc3nccs3)CC2)C1 (stereo unspecified)
Percent Effect (30 µM, 30.03 µM): 58.22%

COc1ccnc(NC(=O)c2ccsc2)c1
Percent Effect (30 µM, 30.03 µM): 14.39%

CN1CCCC(c2ccnc(C(=O)NC3CC3)c2)C1 (stereo unspecified)
Percent Effect (30.3 µM, […]): -4.506%

Cc1nc(-c2cc(C(=O)NCCN3CCOCC3)c3ccccn23)cs1.O=C(O)C(F)(F)F
Percent Effect (30 µM, 30.03 µM): -1.462%

CC(C)CCN(C)Cc1nc2c(cnn2C)c(=O)[nH]1
Percent Effect (30.3 µM, […]): 0.4486%

Cc1ccccc1SC1CCN(C(=O)[C@H]2[C@@H]3CNC[C@@H]32)CC1
Percent Effect (30.3 µM, […]): 52.77%

COc1c(C)cnc(CN(C)C2CCN(C3CCOCC3)CC2)c1C
Percent Effect (30 µM, 30.03 µM): -11.24%

CC(C)CC(=O)N1CC(=O)c2sc(NC3CCCCC3)nc2C1
Percent Effect (30.3 µM, […]): -18.82%

CCn1ccnc1C1CCN(Cc2c(F)cccc2F)CC1
Percent Effect (30 µM, 30.03 µM): 86.79%

Cc1nn(C)c2ncnc(N3CCC(O)(CN4CCCC4)CC3)c12
Percent Effect (30 µM, 30.03 µM): 57.4%

O=C(CCc1ccco1)N1CCc2[nH]nc(COc3ccccc3)c2C1
Percent Effect (30 µM, 30.03 µM): -57.79%

CC(=O)Nc1cc(C2CC2)nn1-c1nc(C)c(C)c(=O)[nH]1
Percent Effect (30 µM, 30.03 µM): -12.81%

Cl.Cl.O=C([C@@H]1CSCN1)N1CC2(CCNCC2)c2cc(Cl)ccc21
Percent Effect (30.3 µM, […]): -15.46%

Cl.O[C@@H]1CN(Cc2ccc(F)cc2)CC[C@H]1NCc1ccccn1
Percent Effect (30.3 µM, […]): 5.839%

CNc1oc(-c2ccc(S(=O)(=O)N(C)C)o2)nc1C#N
Percent Effect (30 µM, 30.03 µM): -28.85%

CC(C)N1CCN(C(=O)c2csc3nc(-c4ccc(Cl)cc4)cn23)CC1
Percent Effect (30 µM, 30.03 µM): -14.99%

Cc1ccc(CN(C)C(=O)c2cnsn2)cc1
Percent Effect (30 µM, 30.03 µM): -21.68%

CN1C(=O)CC[C@]12CC[C@@H](NCc1ccsc1)CC2.O=C(O)C(F)(F)F
Percent Effect (30.3 µM, […]): 8.729%

CCCN1CCC(NC(=O)Nc2ccc(OC)c(OC)c2)CC1
Percent Effect (30.3 µM, […]): -0.7678%

Cc1cc(C)c2cc(CNC(C)C)c3nn(C)c(=O)n3c2c1
Percent Effect (30.3 µM, […]): 99.68%

N#Cc1ccc(N2CCCC3(CCN(c4cccnc4)CC3)C2)cc1.O=C(O)C(F)(F)F
Percent Effect (30.3 µM, […]): 65.08%

O=C(COC[C@@]12CCC[C@@H]1CN(C1CCCC1)C2)N1CCCC1.O=C(O)C(F)(F)F
Percent Effect (30.3 µM, […]): -80.12%

CSc1ccc(CNC(c2ccccc2F)c2nccn2C)cc1.Cl (stereo unspecified)
Percent Effect (10 µM): -81.16%

CN(C)C(=O)Cc1ccccc1NCc1cc(C#N)ccc1F
Percent Effect (30.3 µM, […]): -2.182%

CN(C)C(=O)Cc1ccccc1NCc1cccc(F)c1F
Percent Effect (30.3 µM, […]): 97.11%

CN(C)C(=O)Cc1ccccc1NCc1cccc2cccnc12
Percent Effect (30.3 µM, […]): 4.964%

CN(C)CCNC(=O)c1sccc1N(C)S(=O)(=O)c1ccc(Cl)cc1
Percent Effect (30 µM, 30.03 µM): -35.26%

COc1ccc(-c2ccccc2CCN)c(OC)c1OC
Percent Effect (30 µM, 30.03 µM): 106.1%

COc1ccc(-c2cc(CN)ccc2F)c(OC)c1OC
Percent Effect (30.3 µM, […]): -22.81%

COc1ccc(-c2ccccc2CN)c(OC)c1
Percent Effect (30 µM, 30.03 µM): -56.26%

CO[C@H]1CCN(Cc2ccoc2)C[C@@H]1Cc1ccccc1.O=C(O)C(F)(F)F
Percent Effect (30.3 µM, […]): -12.49%

C[C@@H]1C[C@@H]2CCN(C(=O)c3ccncn3)C[C@H]2O1
Percent Effect (30 µM, 30.03 µM): -27.33%

COc1cc(N2CCC3(CCCN(C(=O)c4cnccn4)C3)C2)ncn1.O=C(O)C(F)(F)F (stereo unspecified)
Percent Effect (30 µM, 30.03 µM): -22.02%

O=C(NCCCN1CCOCC1)c1cc(-c2ccc3c(c2)CCO3)n[nH]1
Percent Effect (30 µM, 30.03 µM): 57.45%

O=C(NCCN1CCOCC1)c1cc(-c2ccc3c(c2)CCO3)n[nH]1
Percent Effect (30 µM, 30.03 µM): 31.8%

O=C(NCCCO)c1cc(-c2ccc3c(c2)CCO3)n[nH]1
Percent Effect (30 µM, 30.03 µM): -14.14%

O=C(NCc1nnc2n1CCCCC2)N(CC1CCOC1)C1CC1 (stereo unspecified)
Percent Effect (30 µM, 30.03 µM): -56.14%

CNc1cc2c(nn1)CCN(C(=O)c1cccc3c1OCCO3)C2
Percent Effect (10 µM): -31.25%

OCC1(Cc2ccc(Cl)cc2)CCN(Cc2ccccc2O)CC1
Percent Effect (30.3 µM, […]): -146.1%

COc1ccc(CN2CCC(CO)(Cc3ccc(Cl)cc3)CC2)c(O)c1
Percent Effect (30.3 µM, […]): -63.01%

COc1cccc(CN2CCC(CO)(Cc3ccc(Cl)cc3)CC2)c1O
Percent Effect (30.3 µM, […]): 102.9%

CC(C)CNC(=O)[C@H]1C[C@@H]2CN(C(=O)Nc3ccc(F)cc3)C[C@H]1O2
Percent Effect (30 µM, 30.03 µM): -34.27%

O=C(O)C(F)(F)F.O=C(O)C(F)(F)F.O=S(=O)(c1ccccc1)N1CCC2(CCCN2Cc2cccnc2)C1 (stereo unspecified)
Percent Effect (30.3 µM, […]): -446.5%

CCS(=O)(=O)N1CCCC2(CCCN2Cc2cccc(F)c2)C1.O=C(O)C(F)(F)F (stereo unspecified)
Percent Effect (30 µM, 30.03 µM): -82.26%

O=S(=O)(c1ccccc1)N1CCC2(CCCN2Cc2cccc(F)c2)C1 (stereo unspecified)
Percent Effect (30.3 µM, […]): 56.8%

O=S(=O)(c1ccccc1)N1CCC2(CCCN2Cc2ccccc2Cl)C1 (stereo unspecified)
Percent Effect (30.3 µM, […]): 33.63%

O=C(O)C(F)(F)F.O=S(=O)(c1ccccc1)N1CCC2(CCCN2Cc2cccc(Cl)c2)C1 (stereo unspecified)
Percent Effect (30 µM, 30.03 µM): -34.57%

O=S(=O)(c1ccccc1)N1CCC2(CCCN2Cc2ccc(Cl)cc2)C1 (stereo unspecified)
Percent Effect (30.3 µM, […]): 61.41%

O=C(C1CC1)N1CCC2(CCN2Cc2ccc(F)cc2)C1.O=C(O)C(F)(F)F (stereo unspecified)
Percent Effect (30.3 µM, […]): -12.66%

Cc1cccnc1CN1CC[C@H](Oc2cccc(F)c2)[C@@](C)(O)C1
Percent Effect (30.3 µM, […]): -17.61%

O=C1CC(NS(=O)(=O)c2ccc(Br)cc2)CN1 (stereo unspecified)
Percent Effect (30 µM, 30.03 µM): -19.04%

CN(C(=O)CSc1ccccn1)C1CCCN(CCc2ccccc2)C1 (stereo unspecified)
Percent Effect (30 µM, 30.03 µM): 106.3%

CN(C(=O)CCc1ccncc1)C1CCCN(CCc2ccccc2)C1 (stereo unspecified)
Percent Effect (30 µM, 30.03 µM): 2.42%

CC(C)C(=O)NCC(=O)N(C)C1CCCN(CCc2ccccc2)C1 (stereo unspecified)
Percent Effect (30.3 µM, […]): 1.246%

Cn1cc(C(=O)NC(Cn2cccn2)C(C)(C)C)cn1 (stereo unspecified)
Percent Effect (30.3 µM, […]): -4.857%

CCn1nccc1C(=O)NC(Cn1cccn1)C(C)(C)C (stereo unspecified)
Percent Effect (30.3 µM, […]): -6.087%

CC(C)(C)C(Cn1cccn1)NC(=O)c1ccco1 (stereo unspecified)
Percent Effect (30.3 µM, […]): 101.2%

CC(CNC(=O)CCCn1cncn1)N1CCc2ccccc2C1 (stereo unspecified)
Percent Effect (30 µM, 30.03 µM): -32.01%

CCOC(=O)c1sc(NC(=O)CN(C)S(C)(=O)=O)c(C#N)c1C
Percent Effect (30 µM, 30.03 µM): -8.874%

Cc1sc(NC(=O)CN(C)S(C)(=O)=O)c(C#N)c1C
Percent Effect (30 µM, 30.03 µM): 51.13%

CCCC(=O)Nc1sc(C(=O)OCC)c(C)c1C#N
Percent Effect (30 µM, 30.03 µM): 19.97%

Cl.O=C(Nc1nc2c(s1)CNCC2)NC1CCCC1
Percent Effect (30 µM, 30.03 µM): -50.11%

Cl.NC(C(=O)N1CCSc2ccccc2C1)c1ccccc1 (stereo unspecified)
Percent Effect (30 µM, 30.03 µM): 1.138%

Cc1nn2c(-c3snnc3C)nnc2s1
Percent Effect (30 µM, 30.03 µM): -55.36%

COCCC(=O)N1CC2(CCN(Cc3cccc(Cl)c3)CC2)C1.O=C(O)C(F)(F)F
Percent Effect (30 µM, 30.03 µM): -25.19%

Cc1nnc(N2CC[C@H]3C[C@@H](C(=O)N4CCCC4)O[C@H]3C2)s1.O=C(O)C(F)(F)F
Percent Effect (30.3 µM, […]): -391.5%

O=C1NCc2ccc(NC(=O)C3CCCN3c3nccs3)cc21 (stereo unspecified)
Percent Effect (30 µM, 30.03 µM): 23.55%

O=C(Nc1ccc(OC2CCCC2)cc1)C1CCCN1c1nccs1 (stereo unspecified)
Percent Effect (30.3 µM, […]): 83.44%

O=C(Nc1cccc(F)c1)C1CCCN1c1nccs1 (stereo unspecified)
Percent Effect (30.3 µM, […]): 1.599%

O=C(N1CCOCC1)[C@@]12CCO[C@@H]1CCN(CC1CCCC1)C2.O=C(O)C(F)(F)F
Percent Effect (30 µM, 30.03 µM): -11.27%

CN(Cc1cccc(F)c1)C(=O)CS(=O)(=O)Cc1ccc(Cl)c(Cl)c1
Percent Effect (30.3 µM, […]): 45.42%

Cc1ccccc1CS(=O)(=O)CC(=O)N(C)Cc1cccc(F)c1
Percent Effect (30.3 µM, […]): -71.65%

CN(Cc1cccc(F)c1)C(=O)CS(=O)(=O)Cc1c(Cl)cccc1Cl
Percent Effect (30.3 µM, […]): 83.04%

CCOc1nnc(CN(C)CC2CCCN2c2cccnn2)s1 (stereo unspecified)
Percent Effect (30 µM, 30.03 µM): 2.197%

O=C(O)C(F)(F)F.O=C(O)C(F)(F)F.O=C(c1cnc2n1CCN(Cc1ccccc1)C2)N1CCCC1
Percent Effect (30.3 µM, […]): -305.8%

NC1CCN(C2CCN(c3ccc(-c4ccco4)cc3)CC2)CC1
Percent Effect (30.3 µM, […]): -49.5%

NCC1CCN(C2CCN(c3ccc(-c4ccco4)cc3)CC2)C1 (stereo unspecified)
Percent Effect (30.3 µM, […]): 100.4%

CNC1CCN(C2CCN(c3ccc(-c4ccco4)cc3)CC2)CC1
Percent Effect (30.3 µM, […]): 100.1%

CCc1cccc(N2CCC(NC(=O)c3ccco3)CC2)c1
Percent Effect (10 µM): -6.636% | Percent Effect (30.3 µM, […]): -4.063%

COc1ccc(N2CCC(N3CCOC(C(F)(F)F)C3)CC2)cc1 (stereo unspecified)
Percent Effect (30 µM, 30.03 µM): -19.82%

O=C(O)c1ccccc1C1CCN(C2CCN(c3ccccc3)CC2)C1 (stereo unspecified)
Percent Effect (30.3 µM, […]): -16.4%

Source: ChEMBL document CHEMBL3988442, “University of Dundee, Small-Polar-MMV Screening Library” (2021)
